Source: PubChem BioAssay AID1159580 (chemical genetic matrix, 2015)
Among all 5,500 compounds or so, about 2,000 (36%) were called active. Not shown: some 18% with an inconclusive outcome. This is one part of the list. Unmarked numbers belong to inactive results. Cut-off read from the data, not from the text of the source: active = normalized growth mostly below about 0.91 (no sharp cut-off); inconclusive = no clear call, values can overlap the other calls; inactive = mostly above about 0.92.

Assay: chemical genetic growth profiling, strain panel (AID 1159580);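 note: tested at 20 µM; growth read once vehicle control cultures reached saturation at 30 °C; 1 = growth at the plate median or of vehicle wells; lower values mean less growth of the strain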
Settings: S. cerevisiae deletion strains, growth OD
[1] = locus YAR019C, strain CDC15, stronger effect = lower value
[2] = locus YBL105C, strain PKC1, stronger effect = lower value
[3] = locus YBR135W, strain CKS1, stronger effect = lower value
[4] = locus YBR136W, strain MEC1, stronger effect = lower value
[5] = locus YBR160W, strain CDC28, stronger effect = lower value
[6] = locus YDL017W, strain CDC7, stronger effect = lower value
[7] = locus YDL028C, strain MPS1, stronger effect = lower value
[8] = locus YDL101C, strain DUN1, stronger effect = lower value
[9] = locus YDL108W, strain KIN28, stronger effect = lower value
[10] = locus YDL132W, strain cdc53, stronger effect = lower value
[11] = locus YDL214C, strain PRR2, stronger effect = lower value
[12] = locus YDR052C, strain DBF4, stronger effect = lower value
[13] = locus YDR054C, strain cdc34, stronger effect = lower value
[14] = locus YDR226W, strain ADK1, stronger effect = lower value
[15] = locus YDR477W, strain SNF1, stronger effect = lower value
[16] = locus YER123W, strain YCK3, stronger effect = lower value
[17] = locus YER133W, strain GLC7, stronger effect = lower value
[18] = locus YFL009W, strain cdc4, stronger effect = lower value
[19] = locus YFL029C, strain CAK1, stronger effect = lower value
[20] = locus YFR003C, strain YPI1, stronger effect = lower value
[21] = locus YFR019W, strain FAB1, stronger effect = lower value
[22] = locus YFR028C, strain CDC14, stronger effect = lower value
[23] = locus YGR040W, strain KSS1, stronger effect = lower value
[24] = locus YGR052W, strain FMP48, stronger effect = lower value
[25] = locus YGR092W, strain DBF2, stronger effect = lower value
[26] = locus YHR030C, strain SLT2, stronger effect = lower value
[27] = locus YHR079C, strain IRE1, stronger effect = lower value
[28] = locus YHR082C, strain KSP1, stronger effect = lower value
[29] = locus YHR205W, strain SCH9, stronger effect = lower value
[30] = locus YIL147C, strain SLN1, stronger effect = lower value
[31] = locus YJL095W, strain BCK1, stronger effect = lower value
[32] = locus YJL128C, strain PBS2, stronger effect = lower value
[33] = locus YJL157C, strain FAR1, stronger effect = lower value
[34] = locus YJR016C, strain ILV3, stronger effect = lower value
[35] = locus YJR066W, strain TOR1 (second series), stronger effect = lower value
[36] = locus YJR066W, strain TOR1, stronger effect = lower value
[37] = locus YKL048C, strain ELM1, stronger effect = lower value
[38] = locus YKL067W, strain YNK1, stronger effect = lower value
[39] = locus YKL101W, strain HSL1, stronger effect = lower value
[40] = locus YKL193C, strain SDS22, stronger effect = lower value
[41] = locus YKL203C, strain TOR2, stronger effect = lower value
[42] = locus YLR113W, strain HOG1, stronger effect = lower value
[43] = locus YLR133W, strain CKI1, stronger effect = lower value
[44] = locus YLR403W, strain SFP1, stronger effect = lower value
[45] = locus YML070W, strain DAK1, stronger effect = lower value
[46] = locus YMR001C, strain CDC5, stronger effect = lower value
[47] = locus YMR205C, strain PFK2 (second series), stronger effect = lower value
[48] = locus YMR277W, strain FCP1, stronger effect = lower value
[49] = locus YNL006W, strain LST8, stronger effect = lower value
[50] = locus YNL020C, strain ARK1, stronger effect = lower value
[51] = locus YNL161W, strain CBK1, stronger effect = lower value
[52] = locus YNL183C, strain NPR1, stronger effect = lower value
[53] = locus YNL207W, strain RIO2, stronger effect = lower value
[54] = locus YNL222W, strain SSU72, stronger effect = lower value
[55] = locus YNL307C, strain MCK1 (second series), stronger effect = lower value
[56] = locus YOL078W, strain AVO1, stronger effect = lower value
[57] = locus YOL136C, strain PFK27, stronger effect = lower value
[58] = locus YOR061W, strain CKA2, stronger effect = lower value
[59] = locus YOR119C, strain RIO1, stronger effect = lower value
[60] = locus YOR231W, strain MKK1, stronger effect = lower value
[61] = locus YOR329C, strain SCD5, stronger effect = lower value
[62] = locus YPL031C, strain PHO85, stronger effect = lower value
[63] = locus YPL153C, strain RAD53, stronger effect = lower value
[64] = locus YPL204W, strain HRR25, stronger effect = lower value
[65] = locus YPL209C, strain IPL1, stronger effect = lower value
[66] = locus YPL256C, strain CLN2, stronger effect = lower value
[67] = locus YPR025C, strain CCL1, stronger effect = lower value
[68] = locus YPR106W, strain ISR1, stronger effect = lower value
[69] = locus YPR111W, strain DBF20, stronger effect = lower value
[70] = strain NNK1, stronger effect = lower value
[71] = strain TSCII, stronger effect = lower value

Structure (SMILES): Cc1c(C)c(C)c(CSC(N)=Nc2ccc(F)cc2)c(C)c1C
- normalized growth [1]: 0.996
- normalized growth [2]: 0.997
- normalized growth [3]: 0.994
- normalized growth [4]: 0.997
- normalized growth [5]: 0.997
- normalized growth [6]: 0.999
- normalized growth [7]: 0.995
- normalized growth [8]: 1.01
- normalized growth [9]: 0.992
- normalized growth [10]: 1
- normalized growth [11]: 0.944
- normalized growth [12]: 1
- normalized growth [13]: 0.998
- normalized growth [14]: 0.995
- normalized growth [15]: 0.931
- normalized growth [16]: 0.894
- normalized growth [17]: 0.937
- normalized growth [18]: 1.01
- normalized growth [19]: 0.993
- normalized growth [20]: 1
- normalized growth [21]: 0.946
- normalized growth [22]: 1.01
- normalized growth [23]: 0.932
- normalized growth [24]: 0.959
- normalized growth [25]: 0.975
- normalized growth [26]: 0.946
- normalized growth [27]: 0.953
- normalized growth [28]: 1.02
- normalized growth [29]: 0.967
- normalized growth [30]: 0.992
- normalized growth [31]: 0.925
- normalized growth [32]: 0.942
- normalized growth [33]: 0.936
- normalized growth [34]: 0.998
- normalized growth [35]: 0.93
- normalized growth [36]: 1.05
- normalized growth [37]: 0.966
- normalized growth [38]: 0.955
- normalized growth [39]: 0.943
- normalized growth [40]: 0.999
- normalized growth [41]: 0.999
- normalized growth [42]: 0.823 (active)
- normalized growth [43]: 0.969
- normalized growth [44]: 0.953
- normalized growth [45]: 0.921
- normalized growth [46]: 0.993
- normalized growth [47]: 0.953
- normalized growth [48]: 1
- normalized growth [49]: 1
- normalized growth [50]: 0.969
- normalized growth [51]: 1
- normalized growth [52]: 1.03
- normalized growth [53]: 0.998
- normalized growth [54]: 1.01
- normalized growth [55]: 0.969
- normalized growth [56]: 0.998
- normalized growth [57]: 0.945
- normalized growth [58]: 0.972
- normalized growth [59]: 1
- normalized growth [60]: 0.97
- normalized growth [61]: 0.996
- normalized growth [62]: 0.929
- normalized growth [63]: 0.942
- normalized growth [64]: 0.95
- normalized growth [65]: 0.999
- normalized growth [66]: 0.902
- normalized growth [67]: 1
- normalized growth [68]: 0.99
- normalized growth [69]: 0.99
- normalized growth [70]: 0.995
- normalized growth [71]: 0.998

Structure (SMILES): CCSC(N)=Nc1ccc(C(F)(F)F)cc1
- normalized growth (locus YAL040C, strain CLN3, stronger effect = lower value): 0.942
- normalized growth (locus YCL061C, strain MRC1 (second series), stronger effect = lower value): 0.997
- normalized growth (locus YDR363W, strain ESC2, stronger effect = lower value): 0.98
- normalized growth (locus YER002W, strain NOP16, stronger effect = lower value): 1.03
- normalized growth (locus YGR229C, strain SMI1, stronger effect = lower value): 0.931
- normalized growth (locus YJR075W, strain HOC1, stronger effect = lower value): 1.01
- normalized growth (locus YMR263W, strain SAP30, stronger effect = lower value): 1
- normalized growth (locus YMR307W, strain GAS1, stronger effect = lower value): 1
- normalized growth (locus YNL128W, strain TEP1, stronger effect = lower value): 1.01
- normalized growth (locus YNL153C, strain GIM3, stronger effect = lower value): 1
- normalized growth (locus YNL175C, strain NOP13, stronger effect = lower value): 1.01
- normalized growth (locus YNL197C, strain WHI3, stronger effect = lower value): 1.03
- normalized growth (locus YNL224C, strain SQS1, stronger effect = lower value): 0.997
- normalized growth (locus YOR083W, strain WHI5 (second series), stronger effect = lower value): 0.989
- normalized growth (locus YPL055C, strain LGE1, stronger effect = lower value): 0.986

Structure (SMILES): NC(=Nc1ccc(F)cc1)SCc1c(Cl)cccc1Cl
- normalized growth [1]: 0.992
- normalized growth [2]: 0.99
- normalized growth [3]: 0.985
- normalized growth [4]: 0.984
- normalized growth [5]: 0.986
- normalized growth [6]: 0.99
- normalized growth [7]: 0.983
- normalized growth [8]: 0.996
- normalized growth [9]: 0.985
- normalized growth [10]: 0.986
- normalized growth [11]: 0.954
- normalized growth [12]: 0.992
- normalized growth [13]: 0.991
- normalized growth [14]: 0.985
- normalized growth [15]: 0.96
- normalized growth [16]: 0.923
- normalized growth [17]: 0.954
- normalized growth [18]: 0.987
- normalized growth [19]: 0.994
- normalized growth [20]: 0.99
- normalized growth [21]: 0.96
- normalized growth [22]: 0.989
- normalized growth [23]: 0.947
- normalized growth [24]: 0.981
- normalized growth [25]: 0.978
- normalized growth [26]: 0.985
- normalized growth [27]: 0.962
- normalized growth [28]: 1.05
- normalized growth [29]: 0.962
- normalized growth [30]: 0.99
- normalized growth [31]: 0.954
- normalized growth [32]: 0.938
- normalized growth [33]: 0.961
- normalized growth [34]: 0.991
- normalized growth [35]: 0.99
- normalized growth [36]: 1.09
- normalized growth [37]: 0.967
- normalized growth [38]: 0.962
- normalized growth [39]: 0.945
- normalized growth [40]: 0.989
- normalized growth [41]: 1.03
- normalized growth [42]: 0.882
- normalized growth [43]: 0.975
- normalized growth [44]: 0.975
- normalized growth [45]: 0.944
- normalized growth [46]: 0.991
- normalized growth [47]: 0.961
- normalized growth [48]: 0.989
- normalized growth [49]: 0.982
- normalized growth [50]: 0.971
- normalized growth [51]: 0.988
- normalized growth [52]: 1.06
- normalized growth [53]: 0.994
- normalized growth [54]: 0.988
- normalized growth [55]: 0.987
- normalized growth [56]: 0.986
- normalized growth [57]: 0.958
- normalized growth [58]: 0.975
- normalized growth [59]: 1.02
- normalized growth [60]: 0.985
- normalized growth [61]: 0.99
- normalized growth [62]: 0.952
- normalized growth [63]: 0.964
- normalized growth [64]: 0.989
- normalized growth [65]: 0.994
- normalized growth [66]: 0.962
- normalized growth [67]: 0.98
- normalized growth [68]: 0.981
- normalized growth [69]: 0.982
- normalized growth [70]: 0.992
- normalized growth [71]: 1
